Shown are actives, neighbours in structure and some others; about 2.5% of the full set was active somewhere.
Cruzain inh Det = cruzain (T. cruzi) inhibition with detergent. P25779. purified cruzain, Z-FR-AMC fluorescence, 0.01% Triton. Potency, µM, for the others: max response, negative = inhibition, hits mostly inhibitors. 200,000 compounds, 0.43% hits. AID 1478;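 further: plate controls were neutral wells for no effect and buffer without enzyme for full effect; nearly all actives have a fitted effect of over 40% in size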
Target sequence (P25779 123-467 limits assumed): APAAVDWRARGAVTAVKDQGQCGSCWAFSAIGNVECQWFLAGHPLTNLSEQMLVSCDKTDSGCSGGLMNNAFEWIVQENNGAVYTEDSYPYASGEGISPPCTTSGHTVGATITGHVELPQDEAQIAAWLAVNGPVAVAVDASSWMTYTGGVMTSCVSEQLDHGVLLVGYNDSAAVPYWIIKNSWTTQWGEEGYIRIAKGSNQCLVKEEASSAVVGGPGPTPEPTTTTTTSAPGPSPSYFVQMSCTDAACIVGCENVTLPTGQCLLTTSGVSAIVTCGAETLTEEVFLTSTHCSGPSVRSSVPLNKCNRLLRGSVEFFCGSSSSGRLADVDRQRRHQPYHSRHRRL
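Enzyme 1.5 nM, Z-FR-AMC 2 uM, NaOAc 100 mM pH 5.5, DTT 5 mM, Triton X-100 0.01%; 15 min RT compound preincubation; kinetic ex360/em450, 60 s delta.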
Cruzain inh noDet = blocks cruzain activity in detergent-free assay. purified cruzain, Z-FR-AMC fluorescence, no detergent. Potency, µM, for inactives: max response, negative = inhibition, hits mostly inhibitors. 200,000 compounds, 2.3% hits. AID 1476;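 further: plate controls were enzyme without inhibitor for no effect and buffer without enzyme for full effect; nearly all actives have a fitted effect of over 40% in size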
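Detergent-free condition (0.00005% Triton X-100) in acetate buffer pH 5.5 with DTT. 1.5 nM enzyme and compound were pre-mixed 15 min, then 2 uM Z-FR-AMC substrate added; reaction progress from fluorescence change between first and third reads (60 s).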
An asterisk follows results filed as active. The call rests on the fitted dose curve; in most records, active means well fitted curve in the direction sought with a large enough effect; inconclusive means small, poorly fitted or top-dose-only effect, or another doubt; inactive means no such curve, though single readings can be large; an effect the other way counts as inactive or inconclusive. Potency means the concentration at half of the fitted maximal effect.

`Cc1ccc(NC(=O)Cn2c(SCc3cccc(F)c3)nc3ccncc32)c(C)c1` gave Cruzain inh Det -22% and Cruzain inh noDet -3%.
Cc1sc(NC(=O)COc2ccccc2)c(C#N)c1-c1ccccc1 was read as Cruzain inh Det inconclusive and Cruzain inh noDet -18%.
Screening Cc1ccc(-n2nnnc2SCC(=O)Nc2ccc3c(c2)OCCO3)cc1C returned Cruzain inh Det -5% and Cruzain inh noDet -5%.
For Oc1[nH]c(=S)sc1/C=C1\C(c2ccccc2)=Nc2ccccc21 the results were Cruzain inh Det -9% and Cruzain inh noDet 25µM*.
For CCc1cc2c(=O)[nH]c(Cc3ccccc3)nc2s1 the results were Cruzain inh Det -2% and Cruzain inh noDet inconclusive.
`O=C(Nc1ccc2nc(-c3ccccc3)[nH]c2c1)c1cccs1` gave Cruzain inh Det -10% and Cruzain inh noDet -9%.
For O=C(Nc1ccc(Cl)c(C(F)(F)F)c1)c1ccc2c(c1)CCN2S(=O)(=O)c1ccccc1 the results were Cruzain inh Det 0% and Cruzain inh noDet 25µM*.
`O=C(CSc1ncnc2c1cnn2-c1ccc(Cl)cc1)NCc1ccc2c(c1)OCO2` gave Cruzain inh Det 3% and Cruzain inh noDet 13µM*.
Cc1ccc2nc(-c3ccc(NC(=O)CN4C(=O)c5ccccc5C4=O)cc3)sc2c1 was read as Cruzain inh Det 0% and Cruzain inh noDet -10%.
COc1ccc(OC)c(CCNC(=O)CN2C(=O)COc3ccc(S(=O)(=O)N4CCC(C)CC4)cc32)c1 was read as Cruzain inh Det -3% and Cruzain inh noDet inconclusive.
`Cc1ccc(NC(=O)N2CC3CCCN3c3ccccc32)cc1Cl` (configuration not stated) gave Cruzain inh Det -16% and Cruzain inh noDet 32µM*.
`O=C(O)[C@H]1CCCC[C@@H]1c1c2ccc(=O)c(O)c-2oc2c(O)c(O)ccc12` gave Cruzain inh Det -18% and Cruzain inh noDet 0%.
`O=c1[nH]c(/C(Cl)=C/c2cccc(C(F)(F)F)c2)nc2cc(Cl)ccc12` gave Cruzain inh Det -3% and Cruzain inh noDet 3.2µM*.
Screening COc1cc(/C=N\Nc2ccc([N+](=O)[O-])cc2)ccc1OCC(=O)Nc1ccc(C)c(C)c1 returned Cruzain inh Det 0% and Cruzain inh noDet 4µM*.
Cc1ccccc1NC(=O)COC(=O)/C=C/c1cn(-c2ccccc2)nc1-c1cccnc1 was read as Cruzain inh Det -5% and Cruzain inh noDet 25µM*.
For O=[N+]([O-])c1ccc(N/N=C\c2ccccc2OCc2ccccc2)cc1 the results were Cruzain inh Det -3% and Cruzain inh noDet 25µM*.
Screening CC(=O)N1c2ccccc2CC1C(=O)N1CCN(c2cccc(Cl)c2)CC1 (configuration not stated) returned Cruzain inh Det 1% and Cruzain inh noDet -6%.
COc1ccccc1CNC(=O)c1cc2c(s1)-c1ccccc1OC2 was read as Cruzain inh Det 1% and Cruzain inh noDet 15%.
Screening O=C(CSc1ccc(-c2nc3ccccc3[nH]2)cn1)Nc1ccc(S(=O)(=O)N2CCCC2)cc1 returned Cruzain inh Det -4% and Cruzain inh noDet 32µM*.
CC12CCC(C(=O)N(CSC(=S)N/N=C\c3ccccc3O)C1=O)C2(C)C (configuration not stated) was read as Cruzain inh Det -19% and Cruzain inh noDet inconclusive.
For Cc1ccc(CCNC(=O)c2cn(C)c3ccc(S(=O)(=O)N4CCC(C)CC4)cc3c2=O)cc1 the results were Cruzain inh Det 0% and Cruzain inh noDet -7%.
Screening Cc1ccc(C(=O)COC(=O)c2ccccc2NC(=O)c2ccccc2)cc1[N+](=O)[O-] returned Cruzain inh Det -3% and Cruzain inh noDet inconclusive.
`Cc1cc(C)cc(N=Cc2[nH]c3ccc(Br)c(Cl)c3c2O)c1` gave Cruzain inh Det -1% and Cruzain inh noDet 4µM*.
Screening CCOC(=O)Cn1nc(-c2ccccc2)nc1-c1ccccc1 returned Cruzain inh Det -3% and Cruzain inh noDet 4%.
Screening Cc1cc(C)cc(Nc2sc(C(=O)c3ccccc3)c(N)c2S(=O)(=O)c2ccccc2)c1 returned Cruzain inh Det 0% and Cruzain inh noDet 10µM*.
`CCCc1cc(=O)oc2c3c(ccc12)OCN(Cc1ccc(OC)cc1)C3` gave Cruzain inh Det -5% and Cruzain inh noDet inconclusive.
Screening C=CC(C1=CC(=O)C(OC)=C(OC)C1=O)c1ccccc1 (configuration not stated) returned Cruzain inh Det 0% and Cruzain inh noDet 13%.
Screening CC(=O)c1sc(N/N=C\c2ccc(Br)cc2)nc1C returned Cruzain inh Det -13% and Cruzain inh noDet inconclusive.
COc1ccc(-c2nc(CCNC(=O)c3c(F)cccc3Cl)cs2)cc1 was read as Cruzain inh Det -11% and Cruzain inh noDet -13%.
O=C(CN1C(=O)C2CCCCN2c2ccc(C(=O)N3CCCC3)cc21)NCc1ccccc1F (configuration not stated) was read as Cruzain inh Det -2% and Cruzain inh noDet -3%.
`CNC(=S)N/N=C/c1cn(Cc2ccc(F)cc2)c2ccccc12` gave Cruzain inh Det -13% and Cruzain inh noDet inconclusive.
For Cc1ccc(C)n1-c1nnc(N2CCCC(C(=O)NCc3ccc(Cl)cc3)C2)s1 (configuration not stated) the results were Cruzain inh Det -2% and Cruzain inh noDet 8%.
`Cc1cc(C)nc(N/N=C/c2ccccc2OCc2ccc([N+](=O)[O-])cc2)n1` gave Cruzain inh Det -4% and Cruzain inh noDet -16%.
`COc1ccc(OC)c(S(=O)(=O)N2CCC(c3ccncc3)CC2)c1` gave Cruzain inh Det 3% and Cruzain inh noDet 2%.
`Cc1cc(/C=C2/NC(=O)N(Cc3ccccc3F)C2=O)c(C)n1C` gave Cruzain inh Det -6% and Cruzain inh noDet 25µM*.
CCOc1ccc(C(=O)Nc2cccc(-c3nc4cccnc4s3)c2C)cc1OCC was read as Cruzain inh Det -4% and Cruzain inh noDet 9%.
For Cc1cccn2c(=O)cc(CSc3nnc(NC(=O)c4ccc(F)cc4)s3)nc12 the results were Cruzain inh Det 3% and Cruzain inh noDet 8%.
For COC(=O)c1ccc(C2c3c(-c4ccc(Br)cc4)n[nH]c3C(=O)N2c2ccc(Cl)cc2)cc1 (configuration not stated) the results were Cruzain inh Det -1% and Cruzain inh noDet 16µM*.
For COc1ccc(CCNC(=O)CSc2nnc(-c3ccc(F)cc3)c3ccccc23)cc1OC the results were Cruzain inh Det -4% and Cruzain inh noDet inconclusive.
`CC(Oc1ccc(Cl)cc1Cl)C(=O)Nc1ccc(S(=O)(=O)Nc2cnc3ccccc3n2)cc1` (configuration not stated) gave Cruzain inh Det 22µM* and Cruzain inh noDet -2%.
Cc1cccc(N2CC(c3nc4ccccc4n3CCC3CCCCC3)CC2=O)c1 (configuration not stated) was read as Cruzain inh Det -4% and Cruzain inh noDet -8%.
Screening CCC(=O)N1CCc2cc(S(=O)(=O)N3CCN(c4ccccc4F)CC3)ccc21 returned Cruzain inh Det -2% and Cruzain inh noDet -1%.

Source: PubChem
